The source of these data is PubChem BioAssay.

The subject of test [1] is Wnt5a (protein binding on small-molecule microarray). In words: Wnt5a binders on small-molecule microarray, primary screen, biophysical, 635/667 nm fluorescence (AID 1142).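 Note: fluorescence read at 667 nm with signal to noise per printed feature.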 The note with it: 635 nm fluorescence, higher = more signal.
Test [2] in a line: cell viability in Huh7 cells, primary screen, cytotoxicity control for HCV replication inhibitor project, CellTiter-Glo luminescence, basal, 48 h (AID 1143).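 Note: Huh7 hepatoma cells carrying a hepatitis C replication reporter with no stimulus; test concentration not given here.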 The note with it: Huh7 HCV replicon, higher = more signal, called active from +8 up or from −8 down. (Cellular ATP, detected with luciferase, serves as a proxy for viable cell number.)
Test [3] is described as follows: P. aeruginosa biofilm formation inhibitors, primary screen, PAO1 strain, BacTiter-Glo luminescence, LB-PBS (AID 1144). Particulars: 12 h, higher = more signal.
Test [4] is described as follows: CREB reporter modulators without forskolin, primary screen, cell-based, PC12, CRE-LacZ reporter, unstimulated (AID 1145). Particulars: no forskolin, luminescence, 4.5 h, higher = more signal, called active from +8 up or from −8 down.
Test [5] in a line: CREB reporter modulators under forskolin, primary screen, cell-based, PC12, CRE-LacZ reporter, forskolin-stimulated (AID 1146).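 Note: PC12 cells with 6xCRE LacZ reporter stimulated by forskolin 10 µM; beta-galactosidase reporter signal reflecting CREB driven transcription.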 Particulars: luminescence, 4.5 h, higher = more signal, called active from +8 up or from −8 down.
Test [6] addresses Streptavidin (Streptomyces avidinii) (UniProt P22629). In words: streptavidin binders on small-molecule microarray, primary screen, artefact control for SMM compound annotation, biophysical, 635/667 nm fluorescence (AID 1147).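 Note: signal reflects streptavidin binding to arrayed compounds as a control protein.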 Particulars: streptavidin binding, higher = more signal.
Test [7] in a line: small-molecule binders of probe aInhba, primary screen, biochemical, small-molecule microarray, 635/667 nm fluorescence (AID 1148).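 Note: score merges 667nm spot fluorescence with signal-to-noise for antibody binding to printed compounds.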 The note with it: higher = more signal.
Test [8] deals with Torsin-1A (Homo sapiens) (UniProt O14656). Description: torsin A binders from cell lysate, primary screen, small-molecule microarray, wild-type, 635/667 nm (AID 1149). The note with it: COS7 hTOR1A-WT lysate, 635 nm fluorescence, higher = more signal.
Torsin-1A (Homo sapiens), sequence (O14656 whole entry, looked up): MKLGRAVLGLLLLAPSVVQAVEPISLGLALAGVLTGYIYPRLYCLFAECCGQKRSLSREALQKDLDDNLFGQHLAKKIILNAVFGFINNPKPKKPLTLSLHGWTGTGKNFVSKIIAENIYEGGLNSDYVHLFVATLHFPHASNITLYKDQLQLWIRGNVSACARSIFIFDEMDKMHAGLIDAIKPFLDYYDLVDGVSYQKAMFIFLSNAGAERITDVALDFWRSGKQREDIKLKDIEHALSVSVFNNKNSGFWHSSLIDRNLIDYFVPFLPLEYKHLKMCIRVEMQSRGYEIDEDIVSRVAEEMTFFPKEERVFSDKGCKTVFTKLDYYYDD
For test [9] the target is unchanged. In words: small-molecule binders of mutant TOR1A in lysate, primary screen, cell lysate, small-molecule microarray, COS7 lysate, 635/667 nm fluorescence (AID 1150).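 Note: score pools 667 nm emission and signal to noise measuring lysate protein binding.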 Particulars: COS7 hTOR1A mutant lysate, 635 nm fluorescence, higher = more signal.
Test [10] has as its system Sonic hedgehog protein (Shh). Description: small-molecule binders of Shh protein, primary screen, biochemical, small-molecule microarray, 635/667 nm fluorescence (AID 1151).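 Note: Shh protein binding to compounds spotted on small-molecule microarray slides; score combines spot fluorescence intensity with signal-to-noise across triplicate slides.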 The note with it: small-molecule microarray binding, 635 nm fluorescence; higher = more signal.
Test [11] can be described thus: E. coli DRC41 culture turbidity changes, primary screen, E. coli filamentation inducer project, strain DRC41, OD650, 48 h (AID 1152).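 Note: E. coli MC1000 strain DRC41 lacking acrAB efflux pump and sulA.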 Particulars: E. coli DRC41 (acrAB sulA), higher = more signal, called active from +8 up or from −8 down.
Test [12] in a line: small-molecule binders of probe aLefty1, primary screen, biochemical, small-molecule microarray, 635/667 nm fluorescence (AID 1153).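 Note: score merges spot fluorescence with signal-to-noise ratio from the scanned slide images.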 The note with it: higher = more signal.
A short description of test [13]: PSAC antagonists in infected red cells, primary screen, cell-based, P. falciparum Indochina, OD700, 1 h (AID 1154). The note with it: P. falciparum Indochina infected RBC osmotic lysis, higher = more signal, called active from +8 up or from −8 down.
Test [14] can be described thus: PSAC antagonists in infected red cells, primary screen, cell-based, P. falciparum Indochina, OD700, 2 h (AID 1155).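 Note: lysis reports solute entry through the parasite surface anion channel PSAC; channel blockers reduce lysis of infected cells.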 Particulars: P. falciparum Indochina infected erythrocytes, osmotic lysis OD700; higher = more signal, called active from +8 up or from −8 down.
A short description of test [15]: osmotic lysis modulators in infected erythrocytes, primary screen, PSAC antagonist project, cell-based, P. falciparum Indochina, OD700, 3 h (AID 1156). The note with it: higher = more signal, called active from +8 up or from −8 down.
A short description of test [16]: PSAC antagonists in infected red cells, primary screen, cell-based, P. falciparum Indochina, OD700, 18 h (AID 1157). Particulars: P. falciparum Indochina infected erythrocytes, osmotic lysis OD700, 18 h; higher = more signal, called active from +8 up or from −8 down.
A short description of test [17]: modulators of S6 phosphorylation in cells, primary screen, cell-based, A549, cytoblot, luminescence, serum-stimulated (AID 1158).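 Note: serum-stimulated A549 lung adenocarcinoma cells; signal is phosphorylated S6 detected by cytoblot immunostaining with HRP secondary.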 Particulars: A549 phospho-S6 cytoblot, 5 h, higher = more signal.
Test [18] has as its target NADPH oxidase 2 (Homo sapiens) (UniProt P04839). Description: NOX2-dependent H2O2 signal modulators, primary screen, NOX inhibitor project, cell-based, HEK293-NOX2, PMA-stimulated, Amplex Red fluorescence (AID 1159). Note: test concentration not given here. Particulars: 45 min, higher = more signal, called active from +8 up or from −8 down.
Test [19] addresses NADPH oxidase 4 (Homo sapiens) (UniProt Q9NPH5). In words: NOX4-dependent H2O2 signal modulators, primary screen, NOX inhibitor project, cell-based, HEK293-NOX4, tetracycline-induced, Amplex Red fluorescence (AID 1160). Particulars: 45 min, higher = more signal, called active from +8 up or from −8 down.
Test [20] deals with NADPH oxidase 5 (Homo sapiens) (UniProt Q96PH1). Description: NOX5-dependent H2O2 signal modulators, primary screen, NOX inhibitor project, cell-based, HEK293-NOX5, Amplex Red fluorescence (AID 1161). Particulars: HEK293-NOX5, ionomycin, 45 min, higher = more signal.
NADPH oxidase 5 (Homo sapiens), sequence (Q96PH1 whole entry, looked up): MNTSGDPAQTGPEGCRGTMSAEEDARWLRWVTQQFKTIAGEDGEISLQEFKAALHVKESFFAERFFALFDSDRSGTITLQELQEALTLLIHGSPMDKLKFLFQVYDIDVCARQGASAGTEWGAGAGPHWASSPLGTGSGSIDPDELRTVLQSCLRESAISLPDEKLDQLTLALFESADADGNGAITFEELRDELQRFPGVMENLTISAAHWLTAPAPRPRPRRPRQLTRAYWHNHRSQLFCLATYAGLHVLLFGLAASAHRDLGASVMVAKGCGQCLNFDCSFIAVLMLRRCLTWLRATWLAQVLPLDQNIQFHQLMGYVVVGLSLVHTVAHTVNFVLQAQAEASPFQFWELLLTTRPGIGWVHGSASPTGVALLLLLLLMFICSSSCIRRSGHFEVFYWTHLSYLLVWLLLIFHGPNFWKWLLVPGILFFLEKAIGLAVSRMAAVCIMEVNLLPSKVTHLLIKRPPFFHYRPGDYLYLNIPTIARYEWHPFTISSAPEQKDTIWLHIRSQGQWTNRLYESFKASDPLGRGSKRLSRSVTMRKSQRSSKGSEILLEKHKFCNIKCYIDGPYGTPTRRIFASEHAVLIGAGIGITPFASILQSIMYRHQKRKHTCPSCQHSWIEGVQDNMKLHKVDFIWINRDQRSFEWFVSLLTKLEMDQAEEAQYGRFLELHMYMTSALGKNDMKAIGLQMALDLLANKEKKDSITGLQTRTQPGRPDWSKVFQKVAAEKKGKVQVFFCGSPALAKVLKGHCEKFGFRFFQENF

SMILES strings stand for the structures. Activity calls are given as the source filed them. Unless noted, the rule behind the calls is not given here.

NADPH oxidase 2 (Homo sapiens), sequence (P04839 whole entry, looked up): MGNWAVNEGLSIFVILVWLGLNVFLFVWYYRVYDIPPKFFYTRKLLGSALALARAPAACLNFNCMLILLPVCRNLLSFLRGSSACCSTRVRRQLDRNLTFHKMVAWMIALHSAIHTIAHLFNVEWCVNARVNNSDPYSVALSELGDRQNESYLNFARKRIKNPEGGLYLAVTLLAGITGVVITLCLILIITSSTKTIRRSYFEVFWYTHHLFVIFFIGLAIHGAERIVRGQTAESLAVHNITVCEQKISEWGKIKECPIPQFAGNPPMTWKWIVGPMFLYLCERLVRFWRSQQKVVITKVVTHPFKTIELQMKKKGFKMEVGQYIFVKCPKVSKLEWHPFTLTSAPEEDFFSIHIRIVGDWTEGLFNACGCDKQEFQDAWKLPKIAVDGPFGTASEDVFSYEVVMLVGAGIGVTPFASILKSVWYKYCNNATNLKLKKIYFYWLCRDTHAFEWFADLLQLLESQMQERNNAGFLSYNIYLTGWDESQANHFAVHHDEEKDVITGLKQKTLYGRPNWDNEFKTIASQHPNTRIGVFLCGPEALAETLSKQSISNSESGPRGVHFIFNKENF
Streptavidin (Streptomyces avidinii), sequence (P22629 whole entry, looked up): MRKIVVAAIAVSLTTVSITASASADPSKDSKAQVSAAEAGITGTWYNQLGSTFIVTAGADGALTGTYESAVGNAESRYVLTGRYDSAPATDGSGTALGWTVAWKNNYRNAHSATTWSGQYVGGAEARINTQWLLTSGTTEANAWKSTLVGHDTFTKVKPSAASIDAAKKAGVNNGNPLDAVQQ
NADPH oxidase 4 (Homo sapiens), sequence (Q9NPH5 whole entry, looked up): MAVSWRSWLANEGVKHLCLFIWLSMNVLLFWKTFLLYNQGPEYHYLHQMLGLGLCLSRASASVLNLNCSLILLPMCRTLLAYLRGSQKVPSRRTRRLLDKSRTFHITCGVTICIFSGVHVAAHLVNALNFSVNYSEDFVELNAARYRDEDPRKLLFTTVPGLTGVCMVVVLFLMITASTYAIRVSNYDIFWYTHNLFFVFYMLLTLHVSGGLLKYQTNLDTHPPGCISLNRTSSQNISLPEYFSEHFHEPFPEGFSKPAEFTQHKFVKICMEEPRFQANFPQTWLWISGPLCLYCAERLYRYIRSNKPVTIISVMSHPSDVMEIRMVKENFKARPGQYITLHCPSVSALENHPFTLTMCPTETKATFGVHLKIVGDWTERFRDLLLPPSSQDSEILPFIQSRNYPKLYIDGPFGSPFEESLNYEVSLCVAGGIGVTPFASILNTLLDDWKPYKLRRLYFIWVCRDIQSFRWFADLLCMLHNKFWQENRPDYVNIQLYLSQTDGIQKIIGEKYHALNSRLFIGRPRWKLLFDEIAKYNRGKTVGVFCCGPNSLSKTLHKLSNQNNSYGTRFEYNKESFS

On to `O=C1CCCC=C1C(O)CCOCc1ccccc1` (stereo not given), for which the composite z-score is -0.0912 in test [1]; 0.787 in test [6]; -0.2 in [7]; 0.728 with Torsin-1A (Homo sapiens) [8]; 0.0645 in the test with Torsin-1A (Homo sapiens) [9]; 0.307 in [10]. This compound gave a composite z-score in test [12] of -0.342. Moreover, the z-score is 0.056 (inactive) in test [2]; 0.964 (inactive) in test [3]; 0.11 (inactive) in test [4]; 0.0483 (inactive) in test [5]; -1.7 (inactive) in test [11]; 0.427 (inactive) in [13]. Moreover, the z-score in test [14] was -0.127 (inactive); in test [15], 0.452 (inactive); in [16], -0.118 (inactive); in [17], -0.235; in test [18] it was 1.18 (inactive); in test [19], 0.45 (inactive). In test [20], this compound gave a z-score of -0.00615.
Take `CCCNC(=O)[C@@H]1c2ccccc2C(=O)N(Cc2ccccc2Cl)[C@H]1c1ccc(CO)cc1`: the composite z-score amounted to 0.4 in [1]; 0.802 in test [6]; 0.264 in [7]; 0.174 with Torsin-1A (Homo sapiens) [8]; 0.461 with Torsin-1A (Homo sapiens) [9]; 1.9 in [10]. This compound showed a composite z-score in [12] of 0.227. Moreover, the z-score was -1.44 (inactive) in [2]; 0.378 (inactive) in [3]; -0.412 (inactive) in [4]; -0.366 (inactive) in test [5]; 2.47 (inactive) in test [11]; 1.8 (inactive) in [13]. For the same compound, the z-score in [14] was 0.0323 (inactive); in test [15], 0.621 (inactive); in test [16], -0.505 (inactive); in test [17] it was 0.335; in test [18], -0.988 (inactive); in test [19] it was 0.601 (inactive). Further, the z-score in test [20] is -0.33.
Consider `CC(C)=CCCC(C)=CCON=C1[C@H]2CCn3c(=O)n(Cc4cc5c(cc4Cl)OCO5)c(=O)n3[C@H]2[C@H](O)[C@@H]2O[C@H]12`, for which the composite z-score in [1] is 0.0888; in test [6], 0.813; in [7], -0.128; with Torsin-1A (Homo sapiens) [8], 1.62; with Torsin-1A (Homo sapiens) [9], 0.718; in [10] it was 0.563. This compound registered a composite z-score in test [12] of -0.0559. The z-score in test [2] is 0.148 (inactive); in [3] it was 0.138 (inactive); in test [4], 0.336 (inactive); in test [5] it was 0.392 (inactive); in test [11], -0.939 (inactive); in test [13], 1.34 (inactive). Besides, the z-score in test [14] was 0.722 (inactive); in [15], 0.555 (inactive); in [16] it was 0.38 (inactive); in [17], 0.181; in [18], 0.594 (inactive); in [19] it was -1.12 (inactive). For the same compound, in [20], the z-score is -0.711.
`CC(C)CN1CCc2nc(-c3ccccc3)c3c(c2CC1)CO[C@@H](C)C3`: the composite z-score in test [1] was 0.134; in test [6] it was -0.2; in test [7], 0.255; in the test with Torsin-1A (Homo sapiens) [8] it was 0.531; with Torsin-1A (Homo sapiens) [9], 0.954; in test [10], 1.53. In addition, the composite z-score in [12] turned out to be 0.0981. For the same compound, the z-score in [2] is -0.388 (inactive); in test [3], -0.705 (inactive); in test [4], 0.738 (inactive); in [5] it was -1.26 (inactive); in [11] it was 0.0991 (inactive); in test [13], 0.82 (inactive). For the same compound, the z-score in test [14] was 0.576 (inactive); in [15], 0.923 (inactive); in [16], -0.142 (inactive); in [17], -0.528; in [18], 1.47 (inactive); in [19] it was -0.0482 (inactive). Also, the z-score in [20] is -0.334.
`O=C1[C@H]2[C@H]3[C@H](O)[C@H](O)CC(=NOC[C@@H](O)COCc4ccco4)[C@H]3CC[C@H]2C(=O)N1c1cccc(Oc2ccccc2)c1`: the composite z-score in test [1] was -0.31; in test [6], -0.393; in test [7], -0.285; with Torsin-1A (Homo sapiens) [8] it was 0.626; with Torsin-1A (Homo sapiens) [9], 0.948; in test [10] it was -0.621. Further, the composite z-score in [12] is -0.353. In addition, the z-score was -0.6 (inactive) in [2]; -0.0166 (inactive) in [3]; -0.21 (inactive) in test [4]; 0.452 (inactive) in test [5]; 0.66 (inactive) in test [11]; 3.18 (inactive) in test [13]. Further, the z-score was 1.15 (inactive) in test [14]; 1.28 (inactive) in test [15]; 0.795 (inactive) in test [16]; 0.404 in test [17]; -2.98 (inactive) in test [18]; 1.31 (inactive) in [19]. Also, the z-score in test [20] is -0.185.
For `COC(=O)[C@@]1(Cc2ccc(OC)cc2)[C@H]2c3cc(C(=O)N4CCCC4)n(Cc4cc(F)c(F)c(F)c4)c3C[C@H]2CN1C(=O)c1ccccc1`, the composite z-score in [1] was 2.29; in test [6], 2.6; in test [7] it was 1.87; with Torsin-1A (Homo sapiens) [8], 0.188; in the test with Torsin-1A (Homo sapiens) [9] it was 0.538; in test [10], -0.241. In [12], this compound gave a composite z-score of 2.39. For the same compound, the z-score was -3.23 (inactive) in [2]; 0.112 (inactive) in test [3]; 0.0041 (inactive) in test [4]; 0.589 (inactive) in [5]; -2.13 (inactive) in [11]; 1.1 (inactive) in test [13]. The z-score in [14] is 1.07 (inactive); in test [15], 0.718 (inactive); in [16], 0.911 (inactive); in test [17], -0.215; in [18], 1.01 (inactive); in [19], -0.256 (inactive). Besides, the z-score in test [20] was 0.603.
Consider `CC(C)=NOCc1cccc(-c2cc(-c3ccccc3)no2)c1`, for which the composite z-score came out at 0.118 in test [1]; 0.468 in test [6]; 0.106 in [7]; 0.533 in the test with Torsin-1A (Homo sapiens) [8]; 0.247 with Torsin-1A (Homo sapiens) [9]; 0.826 in [10]. This compound also came in with a composite z-score in test [12] of 0.194. For the same compound, the z-score in [2] was 0.525 (inactive); in test [3] it was -0.14 (inactive); in [4], -0.437 (inactive); in [5], 0.345 (inactive); in test [11], -1.79 (inactive); in test [13], 0.648 (inactive). The z-score in test [14] was -0.166 (inactive); in test [15], -0.532 (inactive); in [16], -0.388 (inactive); in [17] it was -0.947; in test [18] it was 1.21 (inactive); in test [19], 0.439 (inactive). This compound had a z-score in test [20] of -0.0547.
For `CN(C)c1ccc(C(O)C2C=CC3C(=O)N(c4ccccc4)C(=O)C3N2Nc2ccccc2F)cc1` (stereo not given), the composite z-score in test [1] is 0.0698; in [6] it was 0.557; in test [7] it was -0.125; with Torsin-1A (Homo sapiens) [8], 0.221; in the test with Torsin-1A (Homo sapiens) [9], 0.15; in test [10], -0.378. For the same compound, the composite z-score in test [12] came to 0.284. In addition, the z-score was -1.3 (inactive) in test [2]; 0.136 (inactive) in [3]; 2.56 (inactive) in [4]; 1.03 (inactive) in [5]; -1.4 (inactive) in test [11]; 4.37 (inactive) in test [13]. The z-score is 1.2 (inactive) in test [14]; 0.252 (inactive) in test [15]; 0.586 (inactive) in test [16]; -0.288 in test [17]; -2.5 (inactive) in test [18]; -4.43 (inactive) in test [19]. The same compound displayed a z-score in [20] of -3.99.
